# Data published in PubChem BioAssay.
# This is one part of the list. Activity calls are given as the source filed them. Unless noted, no rule for the calls is given here.
# What was measured:
# [1] = inhibition of Brca1/Bard1 split-luciferase complementation, confirmation, counter-screen for Mdm2/MdmX interaction inhibitor project, luminescence, single concentration (AID 504668); settings: Brca1/Bard1 bimolecular luciferase complementation counterscreen, at 8 µM, stronger effect = higher value
# [2] = molecular target: Tumor necrosis factor receptor superfamily member 10B (Homo sapiens) (UniProt O14763); assay: caspase-8 TRAIL sensitization, hit retest, confirmation, cell-based, NB7+caspase-8, with/without TRAIL, luminescence panel (AID 651596; in the data active = activity above about 50%); settings: NB7 neuroblastoma + caspase-8, TRAIL sensitization, luminescence viability, with TRAIL, mean of runs, at 10 µM, stronger effect = higher value
# Chain of Tumor necrosis factor receptor superfamily member 10B (Homo sapiens) (O14763 whole entry, looked up): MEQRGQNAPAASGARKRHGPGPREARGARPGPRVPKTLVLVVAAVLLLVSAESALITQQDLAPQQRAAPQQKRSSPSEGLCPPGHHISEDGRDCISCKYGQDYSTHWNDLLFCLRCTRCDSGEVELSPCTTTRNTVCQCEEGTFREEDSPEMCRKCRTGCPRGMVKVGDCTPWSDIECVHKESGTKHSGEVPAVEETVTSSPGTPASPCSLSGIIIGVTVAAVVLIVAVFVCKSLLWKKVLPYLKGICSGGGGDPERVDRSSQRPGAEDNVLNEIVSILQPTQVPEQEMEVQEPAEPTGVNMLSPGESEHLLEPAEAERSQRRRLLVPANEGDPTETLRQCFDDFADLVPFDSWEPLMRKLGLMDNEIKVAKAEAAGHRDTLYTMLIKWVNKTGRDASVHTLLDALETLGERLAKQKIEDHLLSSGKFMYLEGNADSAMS
# [3] = as above; settings: NB7 neuroblastoma + caspase-8, without TRAIL, luminescence viability, without TRAIL, mean of runs, at 10 µM
# [4] = HIF-2a reporter inhibitor retest, confirmation, luminescence, 786-0 RCC cells (AID 651580;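 active = mean inhibition across four replicates of at least 40 percent at the single tested concentration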); settings: HIF-2a luciferase reporter luminescence, overnight, at 18.8 µM, stronger effect = higher value
# [5] = HIF-1a luciferase reporter signal reduction – MiaPaCa-2 cells, single concentration, counter-screen for HIF-2a inhibitor project, confirmation (AID 651589;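 active = mean inhibition of the reporter signal across four replicates at the single tested dose of 50% or more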); settings: MiaPaCa-2 HIF-1a luciferase reporter, desferoxamine, overnight; at 18.8 µM; stronger effect = higher value
# [6] = molecular target: Carboxy-terminal domain RNA polymerase II polypeptide A small phosphatase 1 (Homo sapiens) (UniProt Q9GZU7); assay: Scp-1 binding by thermal shift, confirmation, orthogonal assay for Scp-1 inhibitor project, biophysical, differential scanning fluorimetry (AID 540329;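 active = substances whose mean melting-temperature shift, as a percentage of the reference inhibitor's shift, reaches about 5.3%, limit read from the data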;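 also: 0% = Tm of DMSO wells and 100% = Tm with sodium orthovanadate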); settings: Recombinant SCP1, Sypro Orange thermal shift Tm; at 40 µM; stronger effect = higher value
# Chain of Carboxy-terminal domain RNA polymerase II polypeptide A small phosphatase 1 (Homo sapiens) (Q9GZU7 76-261 limits assumed): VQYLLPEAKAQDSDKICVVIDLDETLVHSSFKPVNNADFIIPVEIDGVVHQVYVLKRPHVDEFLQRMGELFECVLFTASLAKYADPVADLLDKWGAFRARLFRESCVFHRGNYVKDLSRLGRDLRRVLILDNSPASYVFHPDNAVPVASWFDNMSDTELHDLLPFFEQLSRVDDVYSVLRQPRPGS
# [7] = molecular target: Tumor necrosis factor receptor superfamily member 10B (Homo sapiens) (UniProt O14763); assay: TRAIL sensitizers in caspase-8 expressing neuroblastoma cells, dose response, NB7 cells plus caspase-8, luminescence, panel (AID 652002); settings: NB7 neuroblastoma +caspase-8, TRAIL sensitization, luminescence viability, NB7+Caspase-8, with TRAIL, run 1; at 12.5 µM (top of the series)
# [8] = molecular target: Tumor necrosis factor receptor superfamily member 10B (Homo sapiens) (UniProt O14763); assay: as above; settings: NB7 neuroblastoma +caspase-8, TRAIL sensitization, luminescence viability, NB7+Caspase-8, with TRAIL, run 2; at 12.5 µM (top of the series)
# [9] = as above; settings: NB7 neuroblastoma +caspase-8, no TRAIL, compound-alone cytotoxicity counter-screen, luminescence viability, NB7+Caspase-8, run 1; at 12.5 µM (top of the series) unless noted
# [10] = as above; settings: NB7 neuroblastoma +caspase-8, no TRAIL, compound-alone cytotoxicity counter-screen, luminescence viability, NB7+Caspase-8, run 2; at 12.5 µM (top of the series) unless noted
smiles,measurement,setting,value
COc1ccc(NC(=O)c2nc(S(=O)(=O)Cc3cccc(C)c3)ncc2Cl)c(OC)c1,inhibition,[1],23.1% (active)
same,activity,[2],30%
same,activity,[3],66.4%
CN(C)CCCNC(=O)c1ccc(-c2nc(-c3ccc(Cl)cc3)cs2)cc1,inhibition,[1],28.3% (active)
same,activity,[2],95.2%
same,activity,[3],97.6%
Cc1ccc2sc(N(CCCN(C)C)C(=O)CCS(=O)(=O)c3ccccc3)nc2c1C,inhibition,[1],29.9% (active)
same,activity,[2],62%
same,activity,[3],93%
CCCCC(O)(CCCC)C(=O)NN(C(=O)CCl)c1ccccc1,inhibition,[1],34% (active)
same,activity,[2],92.2%
same,activity,[3],95.7%
Cc1ccc(N(Cc2cc(=O)[nH]c3ccccc23)C(=O)CCl)cc1,inhibition,[1],25.3% (active)
same,inhibition,[4],76.7% (active)
same,inhibition,[5],107% (active)
same,activity,[2],99.1%
same,activity,[3],99.3%
COC(=O)c1sc(NC(=O)c2cc(-c3ccccc3)nc3ccccc23)c(C#N)c1C,inhibition,[1],35.4% (active)
same,activity,[2],52.7%
same,activity,[3],39.1%
Cn1c(=NC(=O)CCl)sc2ccccc21,inhibition,[1],28.7% (active)
same,activity,[2],99.5%
same,activity,[3],98.7%
O=C(Nc1ccc(OCC(F)(F)C(F)F)c(C(F)(F)F)c1)c1ccccc1O,inhibition,[1],28.2% (active)
same,activity,[2],67.8%
same,activity,[3],68%
CCCCCN=C(N)N/N=C/c1c[nH]c2ccc(OC)cc12,inhibition,[1],30.4% (active)
same,activity,[2],96.9%
same,activity,[3],98%
CCCCCCCNC(=O)C1(CC2CC(c3ccc(Cl)cc3)=NO2)CCNCC1 (stereo unspecified),inhibition,[1],25.4% (active)
same,activity,[2],41.9%
same,activity,[3],93.1%
COC(=O)c1c(NC(=O)c2ccc(OC(C)C)cc2)sc2c1CC(C)(C)NC2(C)C,inhibition,[1],23.6% (active)
same,activity,[2],43.5%
same,activity,[3],31.2%
CCCCCc1ccc(OCCCC[n+]2ccccc2)c(CCCCC)c1,inhibition,[1],24.6% (active)
same,activity,[2],24.6%
same,activity,[3],56.7%
Cn1c(=O)c(C(=O)Nc2ccccn2)c(O)c2ccccc21,inhibition,[1],28.9% (active)
same,activity,[2],60.7%
same,activity,[3],58.8%
COc1ccccc1C(=O)Nc1nc(-c2ccc(S(=O)(=O)N3CCOCC3)cc2)cs1,inhibition,[1],29.5% (active)
same,activity,[2],89.5%
same,activity,[3],80.6%
CCN(CC)CCCNc1ccc(-c2nnc(-c3ccc(OCC(C)C)cc3)o2)cn1,inhibition,[1],23.9% (active)
same,activity,[2],82.5%
same,activity,[3],97.9%
CCCCCCCC[n+]1cccc2c3ccccc3ccc21,inhibition,[1],23.3% (active)
same,activity,[2],74.7%
same,activity,[3],63.9%
COC(=O)Cc1ccc(NC(=O)c2ccc(C(C)(C)C)cc2)cc1,inhibition,[1],28.9% (active)
same,activity,[2],76.2%
same,activity,[3],77.3%
C(=N\Nc1nncc2ccccc12)/c1ccccn1,inhibition,[1],29.9% (active)
same,activity,[2],78.7%
same,activity,[3],80.2%
O=C(CCl)N(C/C=C/c1ccccc1)c1ccc2c(c1)OCCO2,inhibition,[1],26.4% (active)
same,activity,[2],97.8%
same,activity,[3],94%
O=C(CSc1ccccn1)Nc1nonc1[N+](=O)[O-],inhibition,[1],29.3% (active)
same,activity,[2],30.1%
same,activity,[3],58.2%
COc1cccc(N2CCN(c3ncnc4c3cnn4-c3ccc(C)cc3C)CC2)c1,inhibition,[1],28% (active)
same,activity,[2],97.8%
same,activity,[3],96%
O=C(Nc1ccc(OCC(F)(F)C(F)F)c(C(F)(F)F)c1)c1ccc(Cl)cc1,inhibition,[1],34% (active)
same,activity,[2],87.3%
same,activity,[3],65.7%
CC(=O)Nc1ccc(NC2=Nc3ccccc3N3C2=Nc2c(c(C)nn2-c2ccccc2)C3c2ccccc2)cc1 (stereo unspecified),inhibition,[1],32.1% (active)
same,activity,[2],89.4%
same,activity,[3],73.6%
C[n+]1ccc(C(=O)NCc2ccccc2)cc1,thermal shift relative to vanadate control,[6],-7.9% (inactive)
Cc1ccc(NC(=O)COc2ccc(/C=N\NC(=O)c3cccnc3)cc2)cc1C,thermal shift relative to vanadate control,[6],-4.33% (inactive)
O=C(CCC(=O)N/N=C/c1ccc(Br)o1)N/N=C/c1ccc(Br)o1,thermal shift relative to vanadate control,[6],-1.53% (inactive)
Cc1nn(-c2cc(Cl)ccc2N)c(=O)c2ccccc12,thermal shift relative to vanadate control,[6],-6.02% (inactive)
CC(C)(C)c1ccc(C2CC2C(=O)N/N=C\c2ccc[nH]2)cc1 (stereo unspecified),inhibition,[1],30.5% (active)
same,activity,[2],79.5%
same,activity,[3],96.8%
Cc1ccn2c(=O)nc(SCC(=O)NCc3ccc4c(c3)OCO4)nc2c1,thermal shift relative to vanadate control,[6],-9.63% (inactive)
CNS(=O)(=O)c1cccc(C(=O)OCC(=O)N2c3ccccc3NC(=O)C2(C)C)c1,thermal shift relative to vanadate control,[6],0.5% (inactive)
ON=C1/C(=N\O)CC2(C/C1=N/O)OCCO2,thermal shift relative to vanadate control,[6],4.94% (inactive)
COc1ccc(Cc2nnc(NC(=O)Cc3cccs3)s2)cc1,thermal shift relative to vanadate control,[6],9.39% (active)
C=C1c2cccc(OC)c2O[C@H](C(=O)OCC)[C@@H]1CCCCCC,thermal shift relative to vanadate control,[6],-6.9% (inactive)
COc1ccc(OCC(=O)NNC(=O)c2ccc(-c3ccccc3)cc2)cc1,thermal shift relative to vanadate control,[6],2.47% (inactive)
COc1cccc2cc(-c3cc(=O)oc4cc(C)c(O)cc34)oc12,thermal shift relative to vanadate control,[6],-12.5% (inactive)
Cc1cc(NC(=O)c2cncc(Br)c2)ccc1NC(=O)c1cc2ccccc2o1,inhibition,[1],28.6% (active)
same,activity,[2],58.9%
same,activity,[3],13.3%
same,"activity, % sensitization",[7],7.53%
same,"activity, % sensitization",[8],53.9%
same,"activity, % sensitization",[9],12.3%
same,"activity, % sensitization",[10],28.1%
CC1CCN(c2ccc(S(=O)(=O)Nc3cc(C(=O)O)cc(C(=O)O)c3)cc2[N+](=O)[O-])CC1,thermal shift relative to vanadate control,[6],15% (active)
CCCCCc1cc(=O)oc2c(C(CCN3CCCCC3)c3cc(OC)c(OC)c(OC)c3)c(OC)cc(OC)c12 (stereo unspecified),inhibition,[1],26.6% (active)
same,activity,[2],45.4%
same,activity,[3],36.5%
CN(c1ccccc1)S(=O)(=O)c1ccc(Cl)c(C(=O)OCC(=O)NCc2ccco2)c1,thermal shift relative to vanadate control,[6],-14.8% (inactive)
CN(C)c1ccnc2c[cH-]cc12.[Fe].c1ccc(-[c-]2[c-](-c3ccccc3)[c-](-c3ccccc3)[c-](-c3ccccc3)[c-]2-c2ccccc2)cc1 (stereo unspecified),inhibition,[1],32% (active)
same,activity,[2],6.08%
same,activity,[3],-38.5%
N#Cc1ccccc1CN1C(=O)S/C(=C/c2cccn2-c2cccc(C(=O)O)c2)C1=O,thermal shift relative to vanadate control,[6],1.96% (inactive)
O=C(COC(=O)c1ccccc1O)NCc1ccco1,thermal shift relative to vanadate control,[6],-13.8% (inactive)
O=C(COC(=O)c1cnc(Cl)c(Cl)c1)NCc1ccco1,thermal shift relative to vanadate control,[6],-1.58% (inactive)
O=C(COC(=O)CCC(=O)c1cccs1)NCc1ccco1,thermal shift relative to vanadate control,[6],-2.74% (inactive)
O=C(Cn1nnc(-c2ccc3c(c2)OCO3)n1)NCc1ccco1,thermal shift relative to vanadate control,[6],2.67% (inactive)
Cc1ccc(SCC(=O)NC(=O)NCc2ccco2)c(C)c1,thermal shift relative to vanadate control,[6],-1.14% (inactive)
